Experimental data from PubChem BioAssay (NCATS).
Inconclusive results are not listed. Calls of active or inactive are those of the source. Unless noted, calls follow the shape of the dose curve; as a rule, active = well fitted inhibition curve with a large enough effect; inconclusive = small, poorly fitted or top-dose-only effect; inactive = flat fitted curve, though single readings scatter.

Key:
[1] = qHTS drug screen for cell cycle checkpoint inhibitors in PARPi-resistant BRCA-mutant ovarian cancer cell lines. (AID 1963452; calls by dose curve); conditions: PEO1/OlaR viability, CellTiter-Glo luminescence, 96 h; for Z-AUC: stronger effect = lower value
Method in brief: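 PEO1, PEO4 and PEO1/OlaR ovarian cancer cells, 600 per well, exposed 96 h at 37C to a dilution series. Viability read by CellTiter-Glo luminescence, normalized to DMSO and empty wells; activity summarized as Z-AUC.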

[2] = qHTS profiling for inhibitors of Plasmodium falciparum proliferation (AID 504749);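 as to activity, negative = inhibition: 0% = DMSO vehicle and full inhibition = artemisinin control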; as to all read-outs here: nearly all actives have a fitted effect of over 60% in size; conditions: P. falciparum in erythrocytes, SYBR Green DNA, 72 h; for activity, negative = inhibition: at 28.7 µM (top of the series)
Method in brief: (§1)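 SYBR Green fluorescence (ex 485 nm, em 535 nm) reports parasite DNA after 72 h compound exposure of infected red cells at 0.3% parasitemia, 2.5% hematocrit; signal normalized to 0.29 uM artemisinin and vehicle wells.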

3D7 = experiment: as above; conditions: P. falciparum in erythrocytes, SYBR Green DNA, 72 h; series mostly up to 28.7 µM
Method in brief: as §1

AA1029 = experiment: as above; conditions: P. falciparum in erythrocytes, SYBR Green DNA, 72 h; series mostly up to 28.7 µM
Method in brief: as §1

AS120 = experiment: as above; conditions: P. falciparum in erythrocytes, SYBR Green DNA, 72 h; series mostly up to 28.7 µM
Method in brief: as §1

ATS189 = experiment: as above; conditions: P. falciparum in erythrocytes, SYBR Green DNA, 72 h; series mostly up to 28.7 µM
Method in brief: as §1

ATS95 = experiment: as above; conditions: P. falciparum in erythrocytes, SYBR Green DNA, 72 h; series mostly up to 28.7 µM
Method in brief: as §1

C2A = experiment: as above; conditions: P. falciparum in erythrocytes, SYBR Green DNA, 72 h; series mostly up to 28.7 µM
Method in brief: as §1

CP185 = experiment: as above; conditions: P. falciparum in erythrocytes, SYBR Green DNA, 72 h; series mostly up to 28.7 µM
Method in brief: as §1

CP191 = experiment: as above; conditions: P. falciparum in erythrocytes, SYBR Green DNA, 72 h; series mostly up to 28.7 µM
Method in brief: as §1

CP192 = experiment: as above; conditions: P. falciparum in erythrocytes, SYBR Green DNA, 72 h; series mostly up to 28.7 µM
Method in brief: as §1

CP194 = experiment: as above; conditions: P. falciparum in erythrocytes, SYBR Green DNA, 72 h; series mostly up to 28.7 µM
Method in brief: as §1

CP201 = experiment: as above; conditions: P. falciparum in erythrocytes, SYBR Green DNA, 72 h; series mostly up to 28.7 µM
Method in brief: as §1

CP203 = experiment: as above; conditions: P. falciparum in erythrocytes, SYBR Green DNA, 72 h; series mostly up to 28.7 µM
Method in brief: as §1

CP211 = experiment: as above; conditions: P. falciparum in erythrocytes, SYBR Green DNA, 72 h; series mostly up to 28.7 µM
Method in brief: as §1

CP215 = experiment: as above; conditions: P. falciparum in erythrocytes, SYBR Green DNA, 72 h; series mostly up to 28.7 µM
Method in brief: as §1

CP217 = experiment: as above; conditions: P. falciparum in erythrocytes, SYBR Green DNA, 72 h; series mostly up to 28.7 µM
Method in brief: as §1

CP237 = experiment: as above; conditions: P. falciparum in erythrocytes, SYBR Green DNA, 72 h; series mostly up to 28.7 µM
Method in brief: as §1

CP238 = experiment: as above; conditions: P. falciparum in erythrocytes, SYBR Green DNA, 72 h; series mostly up to 28.7 µM
Method in brief: as §1

7G8 = experiment: as above; conditions: P. falciparum in erythrocytes, SYBR Green DNA, 72 h; series mostly up to 28.7 µM
Method in brief: as §1

[3] = measured here: PEO1 parental Z-AUC
Potency is read from the fitted curve at half-maximal effect.

O=c1[nH]c(=O)n([C@H]2C[C@H](O)[C@@H](CO)O2)cc1F
-1.41: Z-AUC ([1]; measured here: PEO4 Z-AUC)
inactive: activity, negative = inhibition ([2]; parasite line A) 0.388% | activity, negative = inhibition ([2]; parasite line B) -0.681% | Potency (3D7) | Potency (AA1029) | Potency (AS120) | Potency (ATS189) | Potency (ATS95) | Potency (C2A) | Potency (CP185) | Potency (CP191) | Potency (CP192) | Potency (CP194) | Potency (CP201) | Potency (CP203) | Potency (CP211) | Potency (CP215) | Potency (CP217) | Potency (CP237) | Potency (CP238)
-1.95: Z-AUC [1, 3]
active: Potency [1] 0.245 µM

O=C(Nc1cccc(C2=NCCN2)c1)Nc1cccc(C2=NCCN2)c1
active: Potency ([2]; parasite line A) 8.91 µM | Potency ([2]; parasite line B) 11.2 µM | Potency (3D7) 10 µM | Potency (7G8) 0.398 µM | Potency (AA1029) 7.08 µM | Potency (AS120) 2.82 µM | Potency (ATS189) 2.82 µM | Potency (ATS95) 5.01 µM | Potency (C2A) 5.01 µM | Potency (CP185) 4.47 µM | Potency (CP191) 1.12 µM | Potency (CP192) 15.1 µM | Potency (CP194) 15.1 µM | Potency (CP201) 13.5 µM | Potency (CP203) 15.1 µM | Potency (CP211) 13.5 µM | Potency (CP215) 12 µM | Potency (CP217) 3.55 µM | Potency (CP237) 6.31 µM | Potency (CP238) 6.31 µM

C#C[C@]1(O)CC[C@H]2[C@@H]3CCC4=CC(=O)CC[C@@H]4[C@H]3CC[C@@]21CC
inactive: Z-AUC [1] -1.07 | activity, negative = inhibition ([2]; parasite line A) -9.46% | activity, negative = inhibition ([2]; parasite line B) -6.83% | Potency (3D7) | Potency (AA1029) | Potency (AS120) | Potency (ATS189) | Potency (ATS95) | Potency (C2A) | Potency (CP185) | Potency (CP191) | Potency (CP192) | Potency (CP194) | Potency (CP201) | Potency (CP203) | Potency (CP211) | Potency (CP215) | Potency (CP217) | Potency (CP238)
active: Potency (CP237) 6.31 µM
-0.819: Z-AUC [1, 3]
-0.784: Z-AUC ([1]; measured here: PEO4 Z-AUC)

CCCCCCCCCCCCSCCOCCO
inactive: activity, negative = inhibition ([2]; parasite line A) 9.57% | activity, negative = inhibition ([2]; parasite line B) 14.6% | Potency (3D7) | Potency (7G8) | Potency (AA1029) | Potency (AS120) | Potency (ATS189) | Potency (ATS95) | Potency (C2A) | Potency (CP185) | Potency (CP191) | Potency (CP192) | Potency (CP194) | Potency (CP201) | Potency (CP203) | Potency (CP211) | Potency (CP215) | Potency (CP217) | Potency (CP237) | Potency (CP238)

COc1ccc(-c2cc(C(F)F)nn2-c2ccc(S(N)(=O)=O)cc2)cc1F
inactive: activity, negative = inhibition ([2]; parasite line A) 1.08% | activity, negative = inhibition ([2]; parasite line B) -0.185% | Potency (3D7) | Potency (7G8) | Potency (AA1029) | Potency (AS120) | Potency (ATS189) | Potency (ATS95) | Potency (C2A) | Potency (CP185) | Potency (CP191) | Potency (CP192) | Potency (CP194) | Potency (CP201) | Potency (CP203) | Potency (CP211) | Potency (CP215) | Potency (CP217) | Potency (CP237) | Potency (CP238)

Nc1nc(Cl)nc2c1ncn2[C@@H]1O[C@H](CO)[C@@H](O)[C@@H]1F
active: Potency [1] 0.0977 µM
-1.93: Z-AUC [1, 3]
-1.97: Z-AUC ([1]; measured here: PEO4 Z-AUC)

NS(=O)(=O)c1ccc(Cl)c(S(N)(=O)=O)c1
inactive: activity, negative = inhibition ([2]; parasite line A) 8.67% | activity, negative = inhibition ([2]; parasite line B) 14.1% | Potency (3D7) | Potency (7G8) | Potency (AA1029) | Potency (AS120) | Potency (ATS189) | Potency (ATS95) | Potency (C2A) | Potency (CP185) | Potency (CP191) | Potency (CP192) | Potency (CP194) | Potency (CP201) | Potency (CP203) | Potency (CP211) | Potency (CP215) | Potency (CP217) | Potency (CP237) | Potency (CP238)

C#C[C@]1(O)CC[C@H]2[C@@H]3[C@H](C)CC4=C(CCC(=O)C4)[C@H]3CC[C@@]21C
inactive: Z-AUC [1] -1.06
-0.281: Z-AUC [1, 3]
0.766: Z-AUC ([1]; measured here: PEO4 Z-AUC)

CCc1oc2ccccc2c1C(=O)c1cc(I)c(O)c(I)c1
inactive: activity, negative = inhibition ([2]; parasite line A) -1.64% | activity, negative = inhibition ([2]; parasite line B) -5.21% | Potency (3D7) | Potency (7G8) | Potency (AA1029) | Potency (AS120) | Potency (ATS189) | Potency (ATS95) | Potency (C2A) | Potency (CP185) | Potency (CP191) | Potency (CP192) | Potency (CP194) | Potency (CP201) | Potency (CP203) | Potency (CP211) | Potency (CP215) | Potency (CP217) | Potency (CP237) | Potency (CP238)

CCOC(=O)c1c(N)sc2c1CCN(Cc1ccccc1)C2
active: Potency ([2]; parasite line A) 10 µM | Potency ([2]; parasite line B) 5.01 µM | Potency (3D7) 11.2 µM | Potency (7G8) 6.31 µM | Potency (AA1029) 5.01 µM | Potency (AS120) 8.91 µM | Potency (ATS189) 7.94 µM | Potency (ATS95) 8.91 µM | Potency (C2A) 11.2 µM | Potency (CP185) 5.01 µM | Potency (CP191) 5.01 µM | Potency (CP192) 5.36 µM | Potency (CP194) 7.57 µM | Potency (CP201) 6.75 µM | Potency (CP203) 4.26 µM | Potency (CP211) 6.75 µM | Potency (CP215) 8.49 µM | Potency (CP217) 5.62 µM | Potency (CP237) 7.94 µM | Potency (CP238) 5.62 µM

Nc1nc(N)c(-c2ccccc2)s1
inactive: activity, negative = inhibition ([2]; parasite line A) 18.4% | activity, negative = inhibition ([2]; parasite line B) 11.9% | Potency (3D7) | Potency (7G8) | Potency (AA1029) | Potency (AS120) | Potency (ATS189) | Potency (ATS95) | Potency (C2A) | Potency (CP185) | Potency (CP191) | Potency (CP192) | Potency (CP194) | Potency (CP201) | Potency (CP203) | Potency (CP211) | Potency (CP215) | Potency (CP217) | Potency (CP237) | Potency (CP238)

C/C=C/C=N/NC(=O)c1ccncc1
inactive: activity, negative = inhibition ([2]; parasite line A) -1.02% | activity, negative = inhibition ([2]; parasite line B) -0.189% | Potency (3D7) | Potency (7G8) | Potency (AA1029) | Potency (AS120) | Potency (ATS189) | Potency (ATS95) | Potency (C2A) | Potency (CP185) | Potency (CP191) | Potency (CP192) | Potency (CP194) | Potency (CP201) | Potency (CP203) | Potency (CP211) | Potency (CP215) | Potency (CP217) | Potency (CP237) | Potency (CP238)
